# From PubChem
# Vif-A3F inh – inhibitors of Vif-A3F interaction; 390,000 tested, 0.2% active; Potency, µM (series often up to 46.1 µM); AID 602313; HeLa A3F-eYFP + Vif (tagged APOBEC3F with the HIV-1 protein that degrades it), YFP fluorescence increase; further: nearly all actives have a fitted effect of over 65% in size
#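 HeLa cells stably expressing Vif plus C-terminally eYFP-tagged A3F were seeded, incubated overnight at 37 deg C, dosed with compound, incubated overnight again at 37 deg C. Yellow fluorescence (Ex 488/Em 500-530) reported blocked Vif-mediated A3F-eYFP degradation.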
# 12-LOX inh – blocks human arachidonate 12S-lipoxygenase | purified 12hLO, xylenol orange hydroperoxide absorbance | Potency, µM (titrated, usually from 108 µM), actives largely listed as inhibitors | 580,000 tested, 1.1% active
# Target sequence (P18054 whole entry, looked up): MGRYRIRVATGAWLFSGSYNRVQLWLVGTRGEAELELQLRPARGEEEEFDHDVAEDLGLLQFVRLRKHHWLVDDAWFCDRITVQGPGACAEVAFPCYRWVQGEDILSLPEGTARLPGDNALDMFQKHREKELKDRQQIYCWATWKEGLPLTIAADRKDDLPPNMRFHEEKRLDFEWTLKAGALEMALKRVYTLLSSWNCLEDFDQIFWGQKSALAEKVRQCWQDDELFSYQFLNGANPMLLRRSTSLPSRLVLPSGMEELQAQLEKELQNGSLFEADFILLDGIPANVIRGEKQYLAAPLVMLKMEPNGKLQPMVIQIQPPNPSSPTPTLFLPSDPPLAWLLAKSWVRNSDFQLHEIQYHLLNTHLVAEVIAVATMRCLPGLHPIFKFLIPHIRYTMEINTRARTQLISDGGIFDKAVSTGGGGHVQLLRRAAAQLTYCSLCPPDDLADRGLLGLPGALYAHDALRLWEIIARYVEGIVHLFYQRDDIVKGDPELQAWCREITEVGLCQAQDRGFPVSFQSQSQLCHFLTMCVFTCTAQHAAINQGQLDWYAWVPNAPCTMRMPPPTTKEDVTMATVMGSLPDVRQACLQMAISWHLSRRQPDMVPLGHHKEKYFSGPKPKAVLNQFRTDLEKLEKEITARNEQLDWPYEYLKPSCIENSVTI
#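 Purified human 12hLO (150 nM final) in 25 mM Hepes, 0.01% Triton X-100, pH 7.0 was preincubated 15 min at room temperature with compound. Then 40 uM arachidonic acid was added, 30 min. Hydroperoxide was read by Fe-XO absorbance ratio 573/405 nm.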
# TSG101-PTAP inh – blocks PTAP/TSG101 interaction to inhibit HIV-1 budding; 340,000 tested, under 10 active; Potency, µM (titrated, usually from 115 µM), most hits filed as inhibitors; Fluorescence polarization, FITC-PTAP peptide / Tsg101 binding; Q99816; active means well fitted inhibition curve with a large enough effect in the main read-out, with a control signal flat, not every such curve was filed as active; inconclusive means small, poorly fitted or top-dose-only effect, or effect the other way, or a change in a side signal; inactive means no such curve, though single readings can be large or run the other way
#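 Steps: Tsg101 binding domain dispensed (10 uM final), compounds pinned in DMSO, FITC-labeled PTAP-motif peptide added (50 nM final); after 20 min binding at room temperature, polarization measured.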
# S-ASM inh – inhibitors of human secretory acid sphingomyelinase; P17405; placental ASM, HMU-PC fluorogenic substrate, 60 min; Potency, µM (highest dose often 57.5 µM), usual class: inhibitors; 340,000 tested, 0.006% active; AID 504937
#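 qHTS format. ASM enzyme prepared from human placenta hydrolyses the fluorogenic substrate HMU-PC0 (9 uM final) over 60 min at 37 °C after a 10 min compound preincubation.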
# Vif-APOBEC3G blk – inhibitors of Vif-APOBEC3G interaction; Q9HC16; HeLa A3G-eYFP + Vif (tagged APOBEC3G with the HIV-1 protein that degrades it), YFP fluorescence, overnight; Potency, µM (series often up to 46.1 µM), most hits filed as inhibitors; 410,000 tested, 0.076% active; further: nearly all actives have a fitted effect of over 60% in size
#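 Read-out is eYFP fluorescence (Ex 488/Em 500-530) from Vif-expressing HeLa A3G-eYFP cells; more signal means A3G escaped Vif-mediated degradation. Cells plated overnight, compound pinned in, incubated overnight at 37 deg C.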
# Akt phos inh – Akt phosphorylation inhibition; Neuro2A IGF-stimulated pAkt S473 HTRF, 20 min; hits give low values; activity change, % for hits at 50 µM; 360,000 tested, 0.32% active; AID 651550; in the data active means activity change below about -80%; inconclusive means mostly about -51% to -80%
#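 Neuro2A cells (4,500/well, DMEM with 0.5% FBS) were treated with compound at a single 50 µM final concentration, stimulated with 6 nM IGF for 20 min at 37 °C, and lysed. Phospho-Akt Ser473 was read by HTRF as 665/615 ratio ×10^4.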
# Hits are given with their value; i = inactive; ? = inconclusive; nt = not tested or not shown; ! = a repeat was not active. A selection: hits, their analogues and other compounds. The true share with any hit is near 1.4%. Unless noted, the call rests on the fitted dose curve; in most records, active means well fitted curve in the direction sought with a large enough effect; inconclusive means small, poorly fitted or top-dose-only effect, or another doubt; inactive means no such curve, though single readings can be large; an effect the other way counts as inactive or inconclusive.
SMILES,Vif-A3F inh,12-LOX inh,TSG101-PTAP inh,S-ASM inh,Vif-APOBEC3G blk,Akt phos inh
O=C(CN1CCCCC1)NC1CC(=O)N(Cc2cccc3ccccc23)C1 (stereo not drawn),nt,i,nt,nt,nt,nt
N#Cc1c(C(F)(F)F)cc(-c2ccco2)nc1SCc1ccncc1,?,i,i,i,?,i
COc1cccc(C2CCCN2Cc2cc(=O)oc3cc(OC)ccc23)c1 (stereo not drawn),nt,44.7µM,nt,nt,nt,nt
Cn1nnc(NC(=S)NC(=O)c2cccc3ccccc23)n1,?,0.631µM,i,i,i,i
O=C(COc1ccc(-c2ccccc2)cc1Cl)OCC(=O)c1ccc[nH]1,nt,i,nt,nt,nt,nt
Cc1ccc(-c2cc(C(=O)Nc3ccccc3C(N)=O)c3ccccc3n2)o1,i,6.31µM,i,i,i,i
CCCn1ccnc1CN1CCCn2nc(-c3nc4ccccc4n3C)cc2C1,nt,i,nt,nt,nt,nt
COc1ccccc1N(C)c1cc2c(c3c1ccn3C)C1CCC2C1 (stereo not drawn),nt,40µM,nt,nt,i,i
COc1ccc2c(c1)NC(c1cc(Cl)cc(Cl)c1O)c1cccn1-2 (stereo not drawn),i,31.6µM,i,i,i,i
CCOCc1nnc(NC(=O)CSc2ccccc2)s1,i,?,i,i,i,i
CCCOC(=S)N/C(=N\S(=O)(=O)c1ccccc1)c1ccccc1,i,35.5µM,i,i,i,i
Fc1ccc(-c2csc(Nc3ccccn3)n2)c(F)c1,i,i,i,i,i,i
Cc1cccc2sc(N(Cc3cccnc3)C(=O)c3ccc(Cl)s3)nc12,nt,i,nt,nt,nt,nt
CCOC(=O)CN1C(=O)S/C(=C/c2ccc(N3CCCCC3)o2)C1=O,31.6µM,7.94µM,?,i,i,i
CN1C(=O)Cc2cc(C(=O)NC3CCCCC3)ccc21,nt,i,nt,nt,nt,nt
Cc1ccc(N2C(=O)[C@@H]3[C@H](C2=O)C2c4ccccc4C=CN2[C@@H]3C(=O)c2ccco2)c(C)c1 (stereo partly drawn),i,14µM,i,i,i,i
O=C(Nc1c(-c2ccccc2)nc2sccn12)c1ccccc1,i,i,i,i,i,-106%
Cc1ccc2sc(N(CCCN(C)C)C(=O)c3ccc(S(=O)(=O)N(C)Cc4ccccc4)cc3)nc2c1C,i,28µM,i,?,i,i
Cc1cc(C)c(NC(=O)Cn2cc(S(=O)(=O)Cc3ccccc3F)c3ccccc32)c(C)c1,i,?,nt,nt,i,nt
CC(C)(C)NC(=O)CSc1ncc(-c2ccc(Cl)cc2)o1,nt,i,nt,nt,nt,nt
CC(C)N1C(=O)C(CC(=O)Nc2cccc(OC(F)(F)F)c2)=C2CCCCC21 (stereo not drawn),nt,i,nt,nt,nt,nt
COc1ccccc1N1CCN(C(=O)C[C@@H]2CCNC[C@@H]2Cc2cc(-c3ccc(F)cc3)on2)CC1,nt,i,nt,nt,nt,nt
N#CC1(Nc2ccccc2)CCCCC1,nt,i,nt,nt,nt,nt
CCC(C)(CNC(=O)NCc1nc(C)cs1)N1CCOCC1 (stereo not drawn),nt,i,nt,nt,nt,nt
COc1ccc(S(=O)(=O)N2CC(C(=O)O)Oc3ccc(CC(=O)O)cc32)cc1 (stereo not drawn),i,i,i,i,i,-123%
SMILES,Vif-A3F inh,12-LOX inh,TSG101-PTAP inh,S-ASM inh,Vif-APOBEC3G blk,Akt phos inh
Cc1ccc(S(=O)(=O)Nc2ccc3c(c2)CN(CCc2ccc(F)cc2)C(=O)C(C)O3)cc1F (stereo not drawn),nt,28µM,nt,nt,nt,nt
COCCNC(=O)c1cc(-c2ccccn2)nc2ccccc12,nt,i,nt,nt,nt,nt
O=C(CNC(=O)NC(Cc1c[nH]c2ccccc12)C(=O)O)Nc1ccccc1 (stereo not drawn),nt,i,nt,nt,nt,nt
COC(=O)c1cc(-c2nc3ccccc3[nH]2)c(-c2ccc(OC)cc2)nc1C,nt,i,nt,nt,nt,nt
Cn1ncc(Br)c1C(=O)Nc1c(F)c(F)cc(F)c1F,i,i,i,i,i,i
Cc1cc(/C=C2\SC(=S)NC2=O)c(C)n1-c1ccccc1,?,?,?,i,i,i
O=S(=O)(NNc1ccc(Cl)nn1)c1ccc(F)cc1,i,1.26µM,i,i,i,i
N#C/C=C1/NC(=O)c2ccccc2S1,i,i,i,i,i,-110%
